According to PubChem BioAssay AID1775 (NMMLSC, 2009):
The whole screen tested about 220,000 compounds, of which about 820 (0.37%) were called active. Rule as the data show it: active = fluorescence above about 47; inactive = the rest. The list comes from a sample in which actives are over-represented; it also holds similar structures and randomly drawn compounds.

Assay: green autofluorescence of compounds with avidin beads – biophysical, 488/530 nm, flow cytometry, artefact control, profiling panel (AID 1775)
Conditions: compound fluorescence 488/530 nm, at 10 µM, stronger effect = higher value
In the case of `COc1cc(OC)cc(-c2nc3nc(C)c(CCC(=O)NCc4ccco4)c(C)n3n2)c1`, the fluorescence (KMESF) was 59 (active). In the case of `CC(NC(=O)COC(=O)c1cc(=O)[nH]c2ccccc12)c1ccccc1` (stereo not given), the fluorescence (KMESF) was 7 (inactive). With `O=C(NCc1csc(-c2cccs2)n1)C1CC1` the fluorescence (KMESF) was 2 (inactive). In the case of `COC(=O)c1c(C(=O)OC)c(-c2cccc(C)c2)n2c1CS(=O)C2` (stereo not given), the fluorescence (KMESF) was 7 (inactive). For `O=C(CCCCCN1C(=O)c2cccc3cccc(c23)C1=O)NCc1ccco1`, the fluorescence (KMESF) was 4 (inactive). In the case of `COc1cc(N2CCCC2)c(OC)cc1/C=C(/C#N)c1cccc(Br)c1`, the fluorescence (KMESF) was 47 (active). For `O=C1CC(N2CCN(c3ccc(F)cc3)CC2)C(=O)N1c1ccccc1` (stereo not given), the fluorescence (KMESF) was 9 (inactive). In the case of `COc1ccccc1NC(=O)CCCc1c[nH]c2ccccc12`, the fluorescence (KMESF) was 257 (active). In the case of `Cc1cc(OC(=O)c2ccccc2)c([N+](=O)[O-])c(=O)[nH]1`, the fluorescence (KMESF) was 13 (inactive). For `CC(C)Cn1c(CN(Cc2ccccc2)Cc2ccccc2)nc2c1c(=O)n(C)c(=O)n2C`, the fluorescence (KMESF) was 8 (inactive). In the case of `CN(C)/C(=N\OC(=O)c1ccccc1)c1nonc1N`, the fluorescence (KMESF) was 8 (inactive). For `O=C(CCc1[nH]c2ccccc2c1Sc1ccccc1)N(CCO)CCO`, the fluorescence (KMESF) was 16 (inactive). For `NC(=O)N/N=C\c1cccs1`, the fluorescence (KMESF) was 12 (inactive). With `CCOC(=O)c1c(/N=C/c2cc(C)ccc2O)sc2c1CCC2` the fluorescence (KMESF) was 14 (inactive). With `CC(CO)(CO)NC(=O)c1ccc(=O)[nH]n1` the fluorescence (KMESF) was 4 (inactive). For `COc1ccc(S(=O)(=O)N2CCCCCC2)cc1C(=O)OCC(=O)Nc1cc(C)on1`, the fluorescence (KMESF) was 11 (inactive). In the case of `O=C(Cc1c(F)cccc1Cl)N1CCN(C(=O)c2ccco2)CC1`, the fluorescence (KMESF) was 91 (active). For `Cn1c(SCC(=O)N2CCCc3ccccc32)nc2ccccc2c1=O`, the fluorescence (KMESF) was 4 (inactive). For `Cc1ccccc1N(C(=O)Cc1cccs1)C(C(=O)NC1CCCCC1)c1cn(C)nc1C` (stereo not given), the fluorescence (KMESF) was 12 (inactive). For `COc1cc(CO)c(C2(CO)CCCC2)cc1OC`, the fluorescence (KMESF) was 36 (inactive). With `COC(=O)CNC(=O)c1ccc(OC2CCN(C(=O)C3CC3)CC2)cc1` the fluorescence (KMESF) was 7 (inactive). For `O=C(/C(=N\O)n1cncn1)c1ccc(Br)cc1Br`, the fluorescence (KMESF) was 5 (inactive). In the case of `CCNC(=O)CCc1nc(-c2ccc(C(C)(C)C)cc2)no1`, the fluorescence (KMESF) was 49 (active). For `COc1cc(C(=O)NCc2nnc(SCC(=O)Nc3nc4ccc(C)cc4s3)o2)cc(OC)c1OC`, the fluorescence (KMESF) was 19 (inactive). In the case of `Cc1cc(Cl)ccc1NC(=S)N1CCC(C(N)=O)(N2CCCCC2)CC1`, the fluorescence (KMESF) was 10 (inactive). For `CC(=O)c1cnc(-c2ccccc2)s1`, the fluorescence (KMESF) was 9 (inactive). For `COC(=O)c1ccc(S(=O)(=O)N(CCO)Cc2ccccc2)n1C`, the fluorescence (KMESF) was 6 (inactive). For `C/C=C/C(=O)Nc1ccc(N2CCN(c3ccc(C(F)(F)F)cn3)CC2)nc1`, the fluorescence (KMESF) was 8 (inactive). With `O=C(/C=C/c1ccc(Cl)c([N+](=O)[O-])c1)c1ccc(O)cc1` the fluorescence (KMESF) was 6 (inactive). In the case of `CN(C)c1ccc(/C=C/C(=O)c2ccc(O)cc2)cc1[N+](=O)[O-]`, the fluorescence (KMESF) was 6 (inactive). For `COc1cc(NC(=S)NNC(=O)CC(C)C)c(OC)cc1Cl`, the fluorescence (KMESF) was 13 (inactive). For `O=C(CCCCCn1c(=O)[nH]c2ccccc2c1=O)NCCc1c[nH]c2ccccc12`, the fluorescence (KMESF) was 14 (inactive). For `Nc1c(-c2ccc(F)cc2)cnc2ncnn12`, the fluorescence (KMESF) was 76 (active). For `O=C(Nc1ccccc1Cl)c1ccccc1S(=O)(=O)c1ccccc1[N+](=O)[O-]`, the fluorescence (KMESF) was 11 (inactive). In the case of `CSc1nc2nc(-c3cccc(C(F)(F)F)c3)ccn2n1`, the fluorescence (KMESF) was 28 (inactive). With `Cc1cc(C(=O)NCCc2ccc(Cl)cc2)n(-c2ccccc2)n1` the fluorescence (KMESF) was 6 (inactive). With `COC(=O)CSc1ccc2nnc(CCNS(=O)(=O)c3ccc(C)cc3)n2n1` the fluorescence (KMESF) was 4 (inactive). With `CC(CCc1ccccc1)NC(=O)c1ccc(Br)o1` (stereo not given) the fluorescence (KMESF) was 8 (inactive). With `CC1Cc2ccccc2N1S(=O)(=O)c1ccc(Cl)nc1` (stereo not given) the fluorescence (KMESF) was 4 (inactive). For `O=C(CN1CCN(c2ccc(Cl)cc2)CC1)N1CCCC1`, the fluorescence (KMESF) was 13 (inactive). With `Cc1ccc(-n2c(C)cc(C(=O)CSc3nnc4ccccn34)c2C)cc1` the fluorescence (KMESF) was 11 (inactive). In the case of `CCCC1C(c2ccccc2)C(C#N)(C#N)C2(C#N)CC1(N)NC2=O` (stereo not given), the fluorescence (KMESF) was 90 (active). For `CCOC(=O)N1CCN(c2cc(C)c([N+](=O)[O-])cc2F)CC1`, the fluorescence (KMESF) was 7 (inactive). In the case of `COc1ccc(N2CC(C)Cn3c2nc2c3c(=O)n(Cc3ccccc3F)c(=O)n2C)c(OC)c1` (stereo not given), the fluorescence (KMESF) was 54 (active). In the case of `O=C(Nc1cccc(-c2nc3ccccc3[nH]2)c1)c1ccc(C(=O)Nc2cccc(-c3nc4ccccc4[nH]3)c2)cc1`, the fluorescence (KMESF) was 151 (active). With `O=C(NC(=S)Nc1ccc(S(=O)(=O)N2CCOCC2)cc1)c1ccccc1[N+](=O)[O-]` the fluorescence (KMESF) was 10 (inactive). With `COc1ccc(C2CC(c3ccccc3)Nc3ncnn32)cc1` (stereo not given) the fluorescence (KMESF) was 9 (inactive). For `O=C(c1ccco1)N1CCN(c2cccc(Cl)c2)CC1`, the fluorescence (KMESF) was 13 (inactive). In the case of `Cc1cc(=O)n2[nH]c(-c3sccc3-n3c(C)ccc3C)cc2n1`, the fluorescence (KMESF) was 5 (inactive). In the case of `O=C(CCc1ccccc1)NCCc1cccs1`, the fluorescence (KMESF) was 6 (inactive). In the case of `O=C(COC(=O)C12CC3CC(CC(C3)C1)C2)NCc1ccco1`, the fluorescence (KMESF) was 56 (active). With `COc1cccc(C(=O)Nc2ccc(N3CCCC3)cc2)c1` the fluorescence (KMESF) was 9 (inactive). In the case of `CN1CCN(Cc2c(O)ccc3c2oc(=O)c2ccccc23)CC1`, the fluorescence (KMESF) was 22 (inactive). For `Cn1c(=O)c2c(ncn2CCc2ccccc2)n(C)c1=O`, the fluorescence (KMESF) was 11 (inactive). In the case of `CNC(=S)N1CCC(NC(=O)C(Cc2ccc(F)cc2)NC(C)=O)CC1` (stereo not given), the fluorescence (KMESF) was 10 (inactive). With `Cc1nc(-c2ccc(Cl)cc2)sc1C1(C)CC(c2ccccc2F)=NO1` (stereo not given) the fluorescence (KMESF) was 7 (inactive). With `CCCc1nc(SCC(=O)Nc2ccc(S(=O)(=O)N(C)C)cc2)c2ccccc2n1` the fluorescence (KMESF) was 1 (inactive). In the case of `C/C(=N\Nc1cccc(C(=O)O)c1)c1ccc2c(c1)Nc1ccccc1S2`, the fluorescence (KMESF) was 11 (inactive). With `Cn1c(CCC(=O)OCC(=O)NCc2ccccc2Cl)nc(=O)c2ccccc21` the fluorescence (KMESF) was 21 (inactive). For `COC(=O)c1cn(C(=O)c2ccc(Cl)cc2)c2ccccc12`, the fluorescence (KMESF) was 4 (inactive). With `COc1ccc(CCNC(=O)C2CC3Cn4c(nc5cc(C)c(C)cc54)C3N2C)cc1` (stereo not given) the fluorescence (KMESF) was 8 (inactive). For `Nc1c(-c2ccc(F)cc2)cnn1C1CCS(=O)(=O)C1` (stereo not given), the fluorescence (KMESF) was 7 (inactive). In the case of `O=C(CCC1CCCN(Cc2ccc(O)c(Cl)c2)C1)NCc1ccccc1F` (stereo not given), the fluorescence (KMESF) was 12 (inactive). With `Cc1ccc(NC(=O)c2cccnc2C(=O)Nc2ccc(C)cc2)cc1` the fluorescence (KMESF) was 10 (inactive). For `Cc1[nH]nc(SCC(=O)NCC(C)C)c1[N+](=O)[O-]`, the fluorescence (KMESF) was 6 (inactive). For `CCOC(=O)c1sc(/N=C/Nc2nc(C)c(C(=O)OCC)s2)nc1C`, the fluorescence (KMESF) was 54 (active). With `S=C(NCCc1ccccc1)NCc1ccccc1Cl` the fluorescence (KMESF) was 13 (inactive). With `CC(C)CCNC(=O)C(C)N(C(=O)Cn1nnc(-c2ccc(F)cc2)n1)C1CCCC1` (stereo not given) the fluorescence (KMESF) was 51 (active). With `O=C(CSc1ccc2nnc(-c3ccccc3)n2n1)N1CCCc2ccccc21` the fluorescence (KMESF) was 76 (active). In the case of `Cc1ccccc1CS(=O)(=O)CC1(O)CCN(C(=O)c2cccc(C(F)(F)F)c2)CC1`, the fluorescence (KMESF) was 88 (active).
